These results are taken from PubChem BioAssay AID393 (SGCOxCompounds, 2006).

Activity calls are given as the source filed them. The rule behind the calls is not given here.

In this assay the target is Serine/threonine-protein kinase pim-1 (Homo sapiens) (UniProt P11309). Description: compound-induced PIM1 thermal stabilization – biophysical, human, melting temperature shift (AID 393). To be noted: Thermal shift assay, hits give high values; at 10 µM, protein 2 µM, buffer 10 mM PIPES, pH 6.5, NaCl 150 mM unless noted.
Sequence of Serine/threonine-protein kinase pim-1 (Homo sapiens) (P11309 whole entry, looked up): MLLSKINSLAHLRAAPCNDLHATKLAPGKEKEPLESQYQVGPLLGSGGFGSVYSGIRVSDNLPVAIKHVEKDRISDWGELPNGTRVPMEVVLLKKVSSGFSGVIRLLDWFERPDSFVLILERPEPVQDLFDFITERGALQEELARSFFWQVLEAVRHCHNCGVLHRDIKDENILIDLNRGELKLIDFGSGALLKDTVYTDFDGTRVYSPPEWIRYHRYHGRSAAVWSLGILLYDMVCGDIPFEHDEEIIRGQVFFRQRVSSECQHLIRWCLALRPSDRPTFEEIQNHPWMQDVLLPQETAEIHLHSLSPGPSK

On to `CCC(CO)Nc1ccc2ncc(-c3cccc(OC(F)(F)F)c3)n2n1` (stereo not given), for which the Tm shift is 9.04 Celsius (active). On to `COCCNc1ccc2ncc(-c3cccc(C(C)=O)c3)n2n1`, for which the Tm shift was 4.92 Celsius (active). `O=C1Cc2c([nH]c3ccc(Br)cc23)-c2ccccc2N1`: the Tm shift was 3.9 Celsius [at 10 µM, protein 2 µM, buffer 10 mM Na Citrate, pH 6.5, NaCl 150 mM] (active). Under `O=c1c(O)c(-c2ccc(O)c(O)c2)oc2cc(O)cc(O)c12` stands 9.8 Celsius [at 10 µM, protein 2 µM, buffer 10 mM Na Citrate, pH 6.5, NaCl 150 mM] (active); under `Nc1ccc(-c2cnn3ccc(Nc4cccc(Cl)c4)nc23)cc1`, 6.84 Celsius (active); under `COCCNc1ccc2ncc(-c3cccc(Cl)c3)n2n1`, 6.33 Celsius (active). Consider `Brc1c(Br)c(Br)c2n[nH]nc2c1Br`, for which the Tm shift is 4.6 Celsius [at 10 µM, protein 2 µM, buffer 10 mM Na Citrate, pH 6.5, NaCl 150 mM] (active). Under `CC(=O)c1cccc(-c2cnc3ccc(NC4CCOCC4)nn23)c1` stands 5.71 Celsius (active); under `CC(O)(O)C1(O)C[C@@H]2O[C@@]1(C)n1c3ccccc3c3c4c(c5c6ccccc6n2c5c31)C(=O)NC4` (stereo not given in full), 4.3 Celsius [at 10 µM, protein 2 µM, buffer 10 mM Na Citrate, pH 6.5, NaCl 150 mM] (active); under `NCCNc1ncc(C(N)=O)c(Nc2cccc(C(F)(F)F)c2)n1`, 5.5 Celsius [at 10 µM, protein 2 µM, buffer 10 mM Na Citrate, pH 6.5, NaCl 150 mM] (active).
